According to PubChem BioAssay (EPA / NIEHS):
Results filed as inconclusive are left out. Active and inactive are the calls of the source. Rule for the calls: active = hit-call score of the fitted dose curve at least 0.9, where 1 is the maximum; inconclusive = response in the unintended direction; inactive = score below 0.9.

What follows are compounds tested against Bile acid receptor (Homo sapiens) (UniProt Q96RI1) (assay: OT_FXR_FXRSRC1_1440: Odyssey Thera (OT) 24-hour HEK293T Protein-Complementation Assay for Farnesoid X receptor/SRC-1 Co-activator (AID 2283384)).
Chain of Bile acid receptor (Homo sapiens) (Q96RI1 whole entry, looked up, the tested form may be a part): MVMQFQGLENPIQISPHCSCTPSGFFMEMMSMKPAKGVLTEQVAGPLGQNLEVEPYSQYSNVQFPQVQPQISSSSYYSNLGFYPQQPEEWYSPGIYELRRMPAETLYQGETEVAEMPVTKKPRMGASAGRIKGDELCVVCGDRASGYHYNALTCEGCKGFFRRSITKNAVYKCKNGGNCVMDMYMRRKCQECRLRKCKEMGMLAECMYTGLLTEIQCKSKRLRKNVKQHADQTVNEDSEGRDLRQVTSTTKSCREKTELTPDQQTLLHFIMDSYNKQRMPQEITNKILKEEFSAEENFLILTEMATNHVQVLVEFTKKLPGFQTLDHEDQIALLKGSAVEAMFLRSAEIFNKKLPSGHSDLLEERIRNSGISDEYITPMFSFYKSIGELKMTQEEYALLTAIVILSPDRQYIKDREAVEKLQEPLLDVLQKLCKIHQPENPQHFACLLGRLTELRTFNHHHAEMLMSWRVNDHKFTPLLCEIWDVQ
Experimental: OT_FXR_FXRSRC1_1440 is a cell-based assay that uses HEK293T, a human kidney cell line, with measurements taken at 24 hours after chemical dosing in a 384-well plate.OT_FXR_FXRSRC1_1440 is one of one assay component(s) measured or calculated from the OT_FXR_FXRSRC1_1440 assay. It is designed to make measurements of protein fragment complementation, a form of binding reporter, as detected with fluorescence intensity signals by Protein-fragment Complementation technology.Data from the assay component OT_FXR_FXRSRC1_1440 was analyzed into 1 assay endpoint. This assay endpoint, OT_FXR_FXRSRC1_1440, was analyzed in the positive analysis fitting direction relative to DMSO as the negative control and baseline of activity. Using a type of binding reporter, measures of receptor for gain-of-signal activity can be used to understand the binding at the pathway-level as they relate to the gene NR1H4. Furthermore, this assay endpoint can be referred to as a primary readout, because the performed assay has only produced 1 assay endpoint. To generalize the intended target to other relatable targets, this assay endpoint is annotated to the nuclear receptor intended target family, where the subfamily is non-steroidal.
Protein-fragment complementation assay, or PCA, is a method for the identification and quantification of protein-protein interactions. In the PCA, the proteins of interest ("bait" and "prey") are each covalently linked to fragments of a third protein (e.g. DHFR, which acts as a "reporter"). Interaction between the bait and the prey proteins brings the fragments of the reporter protein in close proximity to allow them to form a functional reporter protein whose activity can be measured.
For `COc1cc(S(=O)(=O)O)c(C)cc1N=Nc1c(O)ccc2cc(S(=O)(=O)O)ccc12`, the outcome was “inactive”.
For `C=CCOC(=O)c1ccccc1C(=O)OCC=C`, the outcome was “inactive”.
For `Nc1ccc(S(=O)(=O)c2ccc(N)cc2)cc1`, the outcome was “inactive”.
`CCCCCCCCCCCC(=O)OC` was tested, and the outcome was “inactive”.
In the case of `O=c1[nH]cc(F)c(=O)[nH]1`, the AC50 is reported as 5.73 µM (active).
`CC(CO)OC(C)CO` (configuration not stated) (tested in a mixture with another compound) was tested, and the outcome was “inactive”.
`COc1cc(-c2nc(NC(=O)c3cc4cc(C)cc(C)c4n3CC(=O)O)sc2CCC2CCCCC2)c(OC)cc1Cl` was tested, and the AC50 was 10.1 µM (active).
For `Oc1ccc2ccccc2c1N=Nc1ccccc1`, the AC50 was 32.9 µM (active).
For `Nc1nc(N)c2nc(CNc3ccc(C(=O)N[C@@H](CCC(=O)O)C(=O)O)cc3)cnc2n1`, the outcome was “inactive”.
For `NC(=O)Cn1c(=O)cc(CCN2CCN(c3nccc4sccc34)CC2)c2ccc(F)cc21`, the outcome was “inactive”.
In the case of `O=C(O)Cc1ccccc1Nc1c(Cl)cccc1Cl`, the outcome is reported as “inactive”.
In the case of `Cc1ccccc1Cl`, the outcome is reported as “inactive”.
In the case of `CCCCCCCCCCO`, the outcome is reported as “inactive”.
For `Cc1cc(=O)[nH]c(=S)[nH]1`, the outcome was “inactive”.
With `CC(=O)OCCOCCOCCOC(C)=O` the outcome was “inactive”.
In the case of `CCOC(=O)C(C)(C)Oc1ccc(Cl)cc1`, the outcome is reported as “inactive”.
For `O=C(O)CCCCC(=O)O`, the outcome was “inactive”.
In the case of `CCCCN(CCCC)CCCC`, the outcome is reported as “inactive”.
`Cc1nc(-c2ccc3c(c2)CCN(CCC2CCC(NC(=O)/C=C/c4ccc(F)cc4)CC2)CC3)no1` (configuration not stated) was tested, and the outcome was “inactive”.
With `Cc1cc(NC(=O)C(=O)O)cc(C)c1Oc1ccc(O)c2c1CCC2` the outcome was “inactive”.
In the case of `CC1(C)CC(N=C=O)CC(C)(CN=C=O)C1` (configuration not stated), the outcome is reported as “inactive”.
In the case of `CCc1c(C(=O)NN2CCCCC2)nn(-c2ccc(Cl)cc2Cl)c1-c1ccc(Br)cc1`, the AC50 is reported as 1.28 µM (active).
